In general, AC50 refers to the midpoint of the concentration-response curve, whichever way the signal moves.

Each structure is given as a SMILES string. “And” between values parts separate entries of the source, which are not always exact repeats. Equal values may be shown once. Some structures have more than one record in an assay (separate samples or runs), and their calls can disagree. The source made the active and inactive calls. How the source made its calls: active means hit-call score of the fitted dose curve at least 0.9, where 1 is the maximum; inactive means score below 0.9.

This passage reports AC50 and outcome results from PubChem BioAssay (EPA / NIEHS).

Aryl hydrocarbon receptor (Homo sapiens), sequence (P35869 whole entry, looked up): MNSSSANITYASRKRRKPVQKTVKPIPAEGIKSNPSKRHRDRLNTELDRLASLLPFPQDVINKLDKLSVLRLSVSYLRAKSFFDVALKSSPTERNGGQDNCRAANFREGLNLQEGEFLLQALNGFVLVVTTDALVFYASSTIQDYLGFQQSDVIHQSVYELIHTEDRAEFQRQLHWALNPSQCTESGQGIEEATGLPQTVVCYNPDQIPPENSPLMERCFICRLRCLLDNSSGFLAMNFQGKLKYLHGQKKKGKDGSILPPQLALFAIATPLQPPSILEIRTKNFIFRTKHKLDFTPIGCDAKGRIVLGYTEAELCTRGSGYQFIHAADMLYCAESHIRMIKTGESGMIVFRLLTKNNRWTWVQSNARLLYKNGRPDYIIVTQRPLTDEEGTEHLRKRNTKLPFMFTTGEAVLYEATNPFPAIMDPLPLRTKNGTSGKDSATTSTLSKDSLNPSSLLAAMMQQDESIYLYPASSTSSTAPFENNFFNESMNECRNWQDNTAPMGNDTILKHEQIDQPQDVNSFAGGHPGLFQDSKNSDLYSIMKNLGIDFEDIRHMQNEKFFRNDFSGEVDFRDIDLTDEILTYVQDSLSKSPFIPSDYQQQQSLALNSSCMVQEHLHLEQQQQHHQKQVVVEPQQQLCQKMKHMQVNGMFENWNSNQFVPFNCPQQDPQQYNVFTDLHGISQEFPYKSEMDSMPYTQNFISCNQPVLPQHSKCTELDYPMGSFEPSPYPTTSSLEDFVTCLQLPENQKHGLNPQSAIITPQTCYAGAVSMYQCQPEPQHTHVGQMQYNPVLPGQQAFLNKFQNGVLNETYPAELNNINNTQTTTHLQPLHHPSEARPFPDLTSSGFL

Test system in the first assay: not listed separately
In words: ATG_CMV_CIS: Attagene CIS-FACTORIAL HepG2 Assay for human CMV (Internal Marker) (AID 2282928).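 Further: endpoint acts as a background internal control marker rather than a target.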 Conditions: HepG2 CMV promoter reporter, transcription factor profiling; actives raise or lower the signal. The procedure, abridged:
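Readout: fluorescent reporter cDNA fragments separated by capillary electrophoresis after RT-PCR and HpaI cut. Cells: HepG2 carrying transfected cis-promoter reporter constructs, dosed 24 h. Endpoint serves as background internal-marker control, fit bidirectionally versus DMSO.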
Consider `CC(C)(C)c1cc(/C=C2\SC(N)=NC2=O)cc(C(C)(C)C)c1O`, for which the AC50 was 4.67 µM (active).

For `CCCC(=O)OCCC(C)C`, the outcome was inactive. As to `Cc1ncc(CO)c(CO)c1O`, the outcome was inactive. `CCN(CC)C(=O)c1cc(S(=O)(=O)Cc2ccccc2)c(N2CCC(c3ccccc3)CC2)cc1N(CC)CCN(C)C`: the compound was classed as inactive. Consider `CCCCOC(=O)CC(CC(=O)OCCCC)(OC(C)=O)C(=O)OCCCC`, for which the outcome was inactive. On the same count and under the same terms, the entry for `Cc1ccc2oc(CN(Cc3ccccc3)C(=O)Nc3c(F)cc(F)cc3F)c(-c3ccc(Cl)cc3)c2c1` is “inactive”; for `CCCCCCCCOC(=O)c1cc(O)c(O)c(O)c1` it is “inactive”; for `O=c1[nH]sc2ccccc12` it is “inactive”. For the compound `CCCCCCCCOc1ccc(C(=O)c2ccccc2)c(O)c1`, the compound was called inactive. On to `CN1C(=O)N(c2ccccc2Br)Cc2cnc(Nc3ccc4c(c3)OCC(CO)O4)nc21` (stereo not given), for which the outcome was inactive.

Regarding `Clc1ccccc1C(c1ccccc1)(c1ccccc1)n1ccnc1`, the AC50 was 17.8 µM (active). For the compound `CC(O)CC(C)(C)O` (stereo not given), the result was inactive. For the compound `CCOC(=O)O[C@H](C)OC(=O)c1ccc2c(c1)cc(C(=O)NC1CCN(C(C)C)CC1)n2Cc1cc(-c2ccc(Cl)s2)on1`, the call was inactive. As to `O=CCCCC=O`, the call was inactive. Regarding `CC(C)(c1cc(Br)c(O)c(Br)c1)c1cc(Br)c(O)c(Br)c1`, the half-maximal activity concentration (AC50) was 53.3 µM (active) and 58.5 µM (active). In the case of `Cc1cccc2ccccc12`, the compound was classed as inactive.

As to `CC(C)(O)c1ccc(CNC(=O)c2cccnc2Oc2ccc3nonc3c2)cc1`, the compound was called inactive.

With `CCO[Si](CCCNC(N)=O)(OCC)OCC`, the call was inactive. Same read-out and setting: to `C[C@]12CC[C@@H]3c4ccc(O)cc4CC[C@H]3[C@@H]1CCC2=O` belongs “inactive”; to `COc1cccc([C@H](O)C2CCN(CCc3ccc(F)cc3)CC2)c1OC`, “inactive”.

Test system in a further assay: not listed separately
The experiment in a line: ATG_DR4_LXR_CIS: Attagene CIS-FACTORIAL HepG2 Assay for human Liver X Receptor (LXR), DR4 submotif (AID 2282929). The note with it: HepG2 Attagene DR4 cis-reporter, mRNA transcription; actives raise or lower the signal. The procedure, abridged: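 Readout: reporter transcript fluorescence after RT-PCR and capillary electrophoresis, fitted bidirectionally against DMSO controls. Human HepG2 liver cells carried transiently transfected multiplexed reporter constructs; endogenous transcription factor activity measured 24 h post-dosing.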
Turning to `O=C=NCCCCCCN=C=O`, the compound was called inactive. As to `NCc1cccc(C2CCN(C(=O)c3ccc(C#Cc4ccccc4F)o3)CC2)c1`, the result was inactive. Consider `CCCCCCCCOC(=O)c1cc(O)c(O)c(O)c1`, for which the compound was classed as inactive. Regarding `O=CCCCC=O`, the outcome was inactive.

Regarding `C[C@]12CC[C@@H]3c4ccc(O)cc4CC[C@H]3[C@@H]1CCC2=O`, the outcome was inactive.

A further assay deals with Aryl hydrocarbon receptor (Homo sapiens) (UniProt P35869). In words: ATG_Ahr_CIS: Attagene CIS-FACTORIAL HepG2 Assay for human Aryl Hydrocarbon Receptor (Ahr) (AID 2282930). The note with it: HepG2 AhR cis-factorial reporter transcription; actives raise or lower the signal. The procedure, abridged:
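Following 24 h of chemical dosing, transfected HepG2 liver cells with cis-driven reporter units were lysed for RNA; reporter mRNA was quantified via RT-PCR and capillary electrophoresis, and responses fitted bidirectionally from DMSO.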
As to `Cc1oc2c(NC(=O)c3c(Cl)cccc3Cl)cccc2c1C(C)(C)O`, the half-maximal activity concentration (AC50) was 4.28 µM (active). Still for that read-out and setting: the figure for `COc1ccc2cc(S(=O)(=O)N[C@H](CC(=O)N[C@H](Cc3ccc(CN4[C@H](C)CCC[C@@H]4C)cc3)C(=O)N(C)C(C)C)c3ccc4c(c3)OCO4)ccc2c1` is 14.7 µM (active). For the compound `c1ccc2n[nH]nc2c1`, the concentration at half-maximal activity (AC50) is 51.9 µM (active) and the result was inactive. On to `CN1C(=O)CC[C@H]1c1cccnc1`, for which the compound was classed as inactive. Same read-out and setting: to `O=C(O)Cn1c(=O)n(Cc2ccc(Br)cc2F)c(=O)c2ccc(Cl)cc21` belongs “inactive”; to `CCCCCCCCCCCCO`, “inactive”. Consider `COc1cc(C(=O)NC2CCN(C)CC2)ccc1Nc1ncc2c(n1)N(C1CCCC1)CC(F)(F)C(=O)N2C`, for which the call was inactive. Take `O=C(OCCCCCCOC(=O)c1ccccc1)c1ccccc1`: the compound was called inactive. For `CC(C)(C)c1csc(-c2cc3cc(OCc4ccccc4CC(=O)O)ccc3o2)n1`, the call was inactive. As to `O=C=NCCCCCCN=C=O`, the call was inactive.

Take `O=C1c2ccccc2C(=O)N1CCc1noc(-c2ccc(CN3CCCCCC3)s2)n1`: the outcome was inactive.

With `CCCCCCCCCCCC[N+](C)(C)C`, the compound was classed as inactive.

For `CC(=O)N1CCN(c2ccc(OC[C@H]3CO[C@](Cn4ccnc4)(c4ccc(Cl)cc4Cl)O3)cc2)CC1`, the half-maximal activity concentration (AC50) was 0.412 µM (active).

As for `NCc1cccc(C2CCN(C(=O)c3ccc(C#Cc4ccccc4F)o3)CC2)c1`, the result was inactive.

On to `O=C1O[C@H]([C@@H](O)CO)C(O)=C1O`, for which the concentration at half-maximal activity (AC50) was 62 µM (active) and the call was inactive.

For the compound `Cc1occc1C(=O)Nc1ccc(C(=O)N2CCC(F)(F)/C(=C\C(=O)N3CCC(N4CCCCC4)CC3)c3ccccc32)cc1`, the AC50 was 12.3 µM (active). As for `CC(C)(C)c1cc(/C=C2\SC(N)=NC2=O)cc(C(C)(C)C)c1O`, the compound was classed as inactive.

Regarding `CCCC(=O)OCCC(C)C`, the call was inactive. On to `Cc1ncc(CO)c(CO)c1O`, for which the call was inactive. As to `CCN(CC)C(=O)c1cc(S(=O)(=O)Cc2ccccc2)c(N2CCC(c3ccccc3)CC2)cc1N(CC)CCN(C)C`, the compound was called inactive.

Take `CCCCOC(=O)CC(CC(=O)OCCCC)(OC(C)=O)C(=O)OCCCC`: the result was inactive. Turning to `Cc1ccc2oc(CN(Cc3ccccc3)C(=O)Nc3c(F)cc(F)cc3F)c(-c3ccc(Cl)cc3)c2c1`, the compound was called inactive. For `CCCCCCCCOC(=O)c1cc(O)c(O)c(O)c1`, the compound was called inactive. Regarding `O=c1[nH]sc2ccccc12`, the compound was classed as inactive. Turning to `CCCCCCCCOc1ccc(C(=O)c2ccccc2)c(O)c1`, the AC50 was 59.1 µM (active). For `CN1C(=O)N(c2ccccc2Br)Cc2cnc(Nc3ccc4c(c3)OCC(CO)O4)nc21` (stereo not given), the compound was called inactive. `Clc1ccccc1C(c1ccccc1)(c1ccccc1)n1ccnc1`: the AC50 was 3.01 µM (active). For the compound `CC(O)CC(C)(C)O` (stereo not given), the compound was classed as inactive. In the case of `CCOC(=O)O[C@H](C)OC(=O)c1ccc2c(c1)cc(C(=O)NC1CCN(C(C)C)CC1)n2Cc1cc(-c2ccc(Cl)s2)on1`, the result was inactive.

As for `Cc1cccc2ccccc12`, the compound was called inactive. `CC(C)(O)c1ccc(CNC(=O)c2cccnc2Oc2ccc3nonc3c2)cc1`: the call was inactive. For the compound `CCO[Si](CCCNC(N)=O)(OCC)OCC`, the compound was classed as inactive. The same measure, in the same setting: the entry for `COc1cccc([C@H](O)C2CCN(CCc3ccc(F)cc3)CC2)c1OC` is “inactive”.
